About 2,100 (0.53%) of roughly 400,000 compounds were called active. Not shown: some 14% with an inconclusive outcome. No rule for the calls is given here. Shown is part of a subset that was picked to be rich in actives.
target: Ataxin-2 (Homo sapiens) (UniProt Q99700); test: qHTS for Inhibitors of ATXN expression.; assay type: functional
Sequence (Q99700 whole entry): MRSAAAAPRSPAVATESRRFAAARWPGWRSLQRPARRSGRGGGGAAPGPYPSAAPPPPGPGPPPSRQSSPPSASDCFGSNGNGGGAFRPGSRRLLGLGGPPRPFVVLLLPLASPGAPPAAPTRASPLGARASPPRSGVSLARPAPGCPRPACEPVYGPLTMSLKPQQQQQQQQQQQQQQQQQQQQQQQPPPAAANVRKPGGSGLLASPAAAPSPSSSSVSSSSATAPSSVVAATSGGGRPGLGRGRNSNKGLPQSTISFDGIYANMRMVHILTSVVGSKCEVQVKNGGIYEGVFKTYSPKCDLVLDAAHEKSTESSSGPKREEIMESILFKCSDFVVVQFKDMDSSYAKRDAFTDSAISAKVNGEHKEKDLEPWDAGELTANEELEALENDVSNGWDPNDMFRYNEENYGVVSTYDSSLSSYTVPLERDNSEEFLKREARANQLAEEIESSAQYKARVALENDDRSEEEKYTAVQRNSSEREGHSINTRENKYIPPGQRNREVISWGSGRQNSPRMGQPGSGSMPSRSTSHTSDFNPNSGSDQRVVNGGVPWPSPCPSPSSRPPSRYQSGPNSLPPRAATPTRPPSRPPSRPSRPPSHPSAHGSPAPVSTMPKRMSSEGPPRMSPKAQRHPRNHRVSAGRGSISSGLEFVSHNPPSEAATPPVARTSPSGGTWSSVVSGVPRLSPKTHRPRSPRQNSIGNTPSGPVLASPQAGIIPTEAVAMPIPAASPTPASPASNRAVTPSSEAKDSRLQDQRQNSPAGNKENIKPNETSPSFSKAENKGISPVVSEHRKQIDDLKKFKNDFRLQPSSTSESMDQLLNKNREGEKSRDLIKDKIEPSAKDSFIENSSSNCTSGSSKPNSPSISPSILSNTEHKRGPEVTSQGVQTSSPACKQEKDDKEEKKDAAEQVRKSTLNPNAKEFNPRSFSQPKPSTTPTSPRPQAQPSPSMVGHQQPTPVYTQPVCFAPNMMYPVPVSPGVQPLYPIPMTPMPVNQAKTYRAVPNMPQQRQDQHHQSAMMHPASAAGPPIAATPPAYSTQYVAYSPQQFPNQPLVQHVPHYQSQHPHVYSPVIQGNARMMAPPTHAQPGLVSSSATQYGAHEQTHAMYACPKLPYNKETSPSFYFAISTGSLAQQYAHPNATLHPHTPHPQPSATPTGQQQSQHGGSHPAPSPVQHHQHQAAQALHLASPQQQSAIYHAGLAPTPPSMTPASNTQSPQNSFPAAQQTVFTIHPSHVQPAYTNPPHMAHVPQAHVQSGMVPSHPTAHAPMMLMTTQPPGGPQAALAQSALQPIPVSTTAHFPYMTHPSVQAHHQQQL

With `CCOC(=O)C1(CC2CCCCO2)CCN(S(=O)(=O)c2ccccc2)CC1` (stereo not given) as the compound, how does the Potency read?
Its Potency is “inactive”.

`O=C(CNC(=O)c1ccccc1F)NCc1ccccn1` was tested. Which Potency did it give?
The Potency was “inactive”.

How did the Potency turn out when `Cc1sc2nc3ccc(NCc4ccco4)nn3c(=O)c2c1C` was run?
The Potency was “inactive”.

With `COc1ccc(-c2c(C)c3ccc(O)cc3oc2=O)cc1` as the compound, how does the Potency read?
Its Potency is “inactive”.

`Cc1c(C(=O)Nc2ccc3c(c2)OCCO3)sc2nc(-c3ccccc3)cn12` was tested. Which Potency did it give?
Its Potency is 39.8 µM (active).

With `CC(N=C(S)N1CCOCC1)c1ccccc1` (stereo not given) as the compound, how does the Potency read?
Its Potency is “inactive”.

With `O=C1c2cccc3cccc(c23)C(=O)C1(O)O` as the compound, how does the Potency read?
Its Potency is 15 µM (active).

`Cc1csc(N=C(S)Nc2cccc(Cl)c2)n1` was tested. Which Potency did it give?
Its Potency is 25.1 µM (active).

`Cc1ccc2sc(N(CCCN(C)C)C(=O)CCS(=O)(=O)c3ccccc3)nc2c1C` was tested. Which Potency did it give?
Its Potency is 22.4 µM (active).

For `CC1CCCCN1S(=O)(=O)c1ccc(C(=O)N(CCCN(C)C)c2nc3ccc(Br)cc3s2)cc1` (stereo not given), which Potency is on record?
Its Potency is 39.8 µM (active).

With `COCCn1c(=N)c(C(=O)NC(C)c2ccccc2)cc2c(=O)n3cc(C)ccc3nc21` (stereo not given) as the compound, how does the Potency read?
The Potency was “inactive”.

With `CCN(CC)CCCNc1cc(C(F)(F)F)c(C#N)c2nc3ccccc3n12` as the compound, how does the Potency read?
The Potency was “inactive”.

With `CNC[C@@H](CC1CCCCC1)NC[C@H](CC(C)C)NCCc1cccc(C(F)(F)F)c1` as the compound, how does the Potency read?
Its Potency is 15.8 µM (active).

Which Potency does the source give for `C#CCOCCOCCOCCNc1nc(N2CCOCC2)nc(N2CCN(C(=O)[C@H]([C@@H](C)CC)n3cc([C@@H](N)Cc4ccc(O)cc4)nn3)CC2)n1` here?
Its Potency is 35.5 µM (active).

For `CC(=O)C(=Cc1ccc(-c2ccccc2)cc1)C(=O)c1ccccc1`, which Potency is on record?
Its Potency is 28.2 µM (active).

For `CCN1/C(=C/c2ccc3cc(C)ccc3[n+]2C)Sc2ccc3sccc3c21`, which Potency is on record?
The Potency was 17.8 µM (active).

With `COc1ccc2nc(NCCCNC(=O)c3cc(OC)c(OC)c(OC)c3)c(C#N)cc2c1` as the compound, how does the Potency read?
The Potency was “inactive”.

With `C=CCNC(=O)c1cc2c(=O)n3ccccc3nc2s1` as the compound, how does the Potency read?
The Potency was “inactive”.

`O=C(c1ccccc1)c1cccc(C(=O)c2ccccc2)c1` was tested. Which Potency did it give?
The Potency was “inactive”.

Which Potency does the source give for `CC(=O)c1ccc(NC(=O)COC(=O)C2CC3C=CC2C3)cc1` (stereo not given) here?
Its Potency is “inactive”.

`O=[N+]([O-])c1ccc(Nc2ccccc2F)nc1` was tested. Which Potency did it give?
Its Potency is “inactive”.

With `O=C(C[C@H]1C/C=C\C[C@@H](NC(=O)OCC2c3ccccc3-c3ccccc32)C(=O)O[C@@H](c2ccccc2)CNC1=O)N[C@H](CO)Cc1ccccc1` as the compound, how does the Potency read?
The Potency was 31.6 µM (active).

For `CC1=C(C(=O)Nc2nc3ccccc3s2)C(c2ccco2)C(C#N)=C(SCC(=O)NC2CCCCC2)N1` (stereo not given), which Potency is on record?
The Potency was “inactive”.

With `CCCn1c(CNC(=O)c2cccs2)nc2ccccc21` as the compound, how does the Potency read?
Its Potency is “inactive”.

How did the Potency turn out when `COc1cc(C(=O)O/N=C2/C=CC(=O)C(C)=C2C)cc(OC)c1OC` was run?
The Potency was 39.8 µM (active).

How did the Potency turn out when `CCN(CC)c1ccc(S(=O)(=O)N(CC)CC)cc1NC(=O)c1cccnc1` was run?
The Potency was “inactive”.

With `CN(C)CCCN(C(=O)c1ccc2c(c1)CCCC2)c1nc2ccc(Cl)cc2s1` as the compound, how does the Potency read?
Its Potency is 31.6 µM (active).

With `OCCN(CCO)c1ccc(C(c2ccccc2Cl)c2ccc(N(CCO)CCO)cc2Cl)c(Cl)c1` as the compound, how does the Potency read?
The Potency was 39.8 µM (active).

For `CCOC(=O)c1cc2c(=O)n3ccccc3nc2n(Cc2ccccc2)c1=N`, which Potency is on record?
Its Potency is “inactive”.

`CCOC(=O)N/N=C/c1cn(CCCOc2ccc(C)cc2)c2ccccc12` was tested. Which Potency did it give?
Its Potency is “inactive”.

`CCc1cc2c(-c3ccccc3)cc(=O)oc2c2c1OCN(Cc1ccc(F)cc1)C2` was tested. Which Potency did it give?
Its Potency is “inactive”.

With `Clc1ccccc1N1CCN(Cc2ccco2)CC1` as the compound, how does the Potency read?
The Potency was “inactive”.

`CC(C)n1c(=N)c(C(=O)NCc2cccnc2)cc2c(=O)n3ccccc3nc21` was tested. Which Potency did it give?
The Potency was “inactive”.

With `COc1ccc(NS(=O)(=O)c2cc(NC(=O)c3cc(=O)c4ccccc4o3)ccc2OC)cc1` as the compound, how does the Potency read?
Its Potency is “inactive”.

How did the Potency turn out when `Cc1nc(C/C(=N\N)c2ccc(O)cc2O)cs1` was run?
Its Potency is “inactive”.

Which Potency does the source give for `O=C(COC(=O)c1cc(S(=O)(=O)N2CCCCC2)ccc1N1CCOCC1)c1ccccc1Cl` here?
Its Potency is “inactive”.

For `Cc1cc2cc(C#N)c(NCCN=C(S)NCCCN3CCOCC3)nc2cc1C`, which Potency is on record?
The Potency was “inactive”.

How did the Potency turn out when `COc1ccccc1[C@@H]1C(c2cccc(C)c2)=NN(c2ccccc2)[C@H]1C(=O)N1CCOC1=O` was run?
The Potency was “inactive”.

`Clc1ccc(-c2noc(/C=C/c3ccccc3)n2)cc1` was tested. Which Potency did it give?
The Potency was “inactive”.

With `O=[N+]([O-])c1ccccc1Oc1ncccc1[N+](=O)[O-]` as the compound, how does the Potency read?
The Potency was 8.91 µM (active).

Which Potency does the source give for `CCOC(=O)c1sc2nc(C)nc(Nc3ccc(OC)c(OC)c3)c2c1C` here?
Its Potency is “inactive”.

How did the Potency turn out when `O=C(Oc1ccc(OC(=O)C2CCC2)cc1)C1CCC1` was run?
Its Potency is “inactive”.

How did the Potency turn out when `NS(=O)(=O)c1ccc(CNC(=O)/C=C/c2ccco2)cc1` was run?
Its Potency is “inactive”.

For `CSCCC(NC(=O)COc1ccccc1)C(=O)N(C)Cc1ccc(Cl)cc1Cl` (stereo not given), which Potency is on record?
The Potency was “inactive”.

Which Potency does the source give for `CCCCNc1ccc2c3c(cccc13)C(=O)N(CCCC)C2=O` here?
The Potency was “inactive”.

How did the Potency turn out when `Cc1cc(=O)oc2cc(OC(=O)c3cncc(Br)c3)ccc12` was run?
The Potency was “inactive”.

How did the Potency turn out when `CCOC(=O)C1=NN(C(=O)c2ccc(OC)cc2)C(O)(c2ccc(Cl)cc2)C1` (stereo not given) was run?
Its Potency is “inactive”.

How did the Potency turn out when `C=C1C(=O)OC2C1CCC(C)=CCCC1(C)OC21` (stereo not given) was run?
Its Potency is 22.4 µM (active).

For `Cc1ccnc(N2C(=O)c3cccc4c([N+](=O)[O-])ccc(c34)C2=O)c1`, which Potency is on record?
The Potency was “inactive”.

With `NC(=O)N/N=C\c1cc(Br)ccc1O` as the compound, how does the Potency read?
The Potency was “inactive”.

How did the Potency turn out when `CCCc1ccc(C(=O)NNc2cc(Cl)ccc2Cl)cc1` was run?
The Potency was “inactive”.

How did the Potency turn out when `Cc1cc(C(=O)c2ccc(Cl)cc2)c(NC(=O)CCl)s1` was run?
Its Potency is 39.8 µM (active).

`COc1ccc(NC(=O)c2ccc(S(=O)(=O)N3CC(C)CC(C)C3)cc2)cc1S(N)(=O)=O` (stereo not given) was tested. Which Potency did it give?
The Potency was “inactive”.

`COc1ccc(Nc2cnn(-c3nc4ccccc4s3)c(=O)c2Cl)cc1` was tested. Which Potency did it give?
The Potency was 25.1 µM (active).

How did the Potency turn out when `COc1cc(/C=C(\C#N)c2nc3ccccc3[nH]2)cc(Cl)c1OCc1ccccc1Cl` was run?
Its Potency is “inactive”.

`CCN1CCc2c(C#N)c(N3CCOCC3)nc(NCCO)c2C1` was tested. Which Potency did it give?
The Potency was “inactive”.

With `CCN(CC)c1ccc(/C=N/NC(=S)NCc2ccc(OC)cc2)cc1` as the compound, how does the Potency read?
The Potency was “inactive”.

How did the Potency turn out when `CCC(C)Sc1nc(O)c2cnn(-c3ccc(F)cc3)c2n1` (stereo not given) was run?
The Potency was “inactive”.

For `CC(C)(C)NC(=O)C(c1ccc(-c2ccccc2)cc1)N(C[C@H]1CC[C@@H]([C@@H]2CC[C@H](CO)O2)O1)C(=O)c1cccc(Cl)c1` (stereo not given in full), which Potency is on record?
The Potency was 31.6 µM (active).

Which Potency does the source give for `CC(NC1=NS(=O)(=O)c2ccccc21)C(=O)Nc1ccc(F)cc1Cl` (stereo not given) here?
The Potency was “inactive”.

With `CCC(C(=O)NCCc1ccccc1OC)n1nc(C)c2c(C)n(-c3ccccc3)nc2c1=O` (stereo not given) as the compound, how does the Potency read?
The Potency was “inactive”.

Which Potency does the source give for `CC(=O)c1ccc(-c2ccc(C(=O)N(C)Cc3nc(O)c4ccccc4n3)o2)cc1` here?
The Potency was “inactive”.

With `COc1cc(/C=C2\SC(=S)N(NC(=O)c3ccc(O)cc3)C2=O)ccc1O` as the compound, how does the Potency read?
The Potency was 12.6 µM (active).

`CN1C(=O)c2cccc3c(Br)ccc(c23)C1=O` was tested. Which Potency did it give?
Its Potency is “inactive”.

`CCSc1nnc2nc3c(c(O)n12)C1(CCCC1)Cc1ccccc1-3` was tested. Which Potency did it give?
Its Potency is “inactive”.

Reference: ChEMBL document CHEMBL1201862, “PubChem BioAssay data set” (2004)
